Most compounds without a hit are left out; they make up all but 2.4% or so of the library.
CHO-K1 Ca antag: nonselective inhibitor or artifact in parental CHO-K1 cells; ATP-induced calcium, Fluo-8 fluorescence; inhibition, % at 3 µM; 0.6% of 360,000 active; AID 602250;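 active = inhibition above a per-plate cutoff, the plate's mean sample inhibition plus 3 SD, cut at about 24% in these data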
CHO-K1 Ca PAM: M1 PAM counterscreen hit in parental CHO-K1 cells | ATP EC20, Fluo-8 calcium fluorescence; 0% at ATP EC20, 100% at ATP max | activation, % at 3 µM | 0.02% of 360,000 active | AID 602247;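 active = activation above the run cutoff, the mean activation of all test compounds plus 3 SD, cut at about 40% in these data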;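 note: peak over basal fluorescence ratio in a 140 s read after ATP addition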
M1 antag: antagonists of human M1 muscarinic receptor; P11229; CHO-K1 hM1, Fluo-8 calcium fluorescence, ACh EC80 antagonist; inhibition, % at 3 µM; 1.3% of 360,000 active; AID 588852;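 active = percent inhibition above its own plate's cutoff, namely the mean of that plate's compound wells plus 3 SD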;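 note: peak over basal fluorescence ratio during 140 s after agonist addition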
Target sequence (P11229 whole entry, looked up): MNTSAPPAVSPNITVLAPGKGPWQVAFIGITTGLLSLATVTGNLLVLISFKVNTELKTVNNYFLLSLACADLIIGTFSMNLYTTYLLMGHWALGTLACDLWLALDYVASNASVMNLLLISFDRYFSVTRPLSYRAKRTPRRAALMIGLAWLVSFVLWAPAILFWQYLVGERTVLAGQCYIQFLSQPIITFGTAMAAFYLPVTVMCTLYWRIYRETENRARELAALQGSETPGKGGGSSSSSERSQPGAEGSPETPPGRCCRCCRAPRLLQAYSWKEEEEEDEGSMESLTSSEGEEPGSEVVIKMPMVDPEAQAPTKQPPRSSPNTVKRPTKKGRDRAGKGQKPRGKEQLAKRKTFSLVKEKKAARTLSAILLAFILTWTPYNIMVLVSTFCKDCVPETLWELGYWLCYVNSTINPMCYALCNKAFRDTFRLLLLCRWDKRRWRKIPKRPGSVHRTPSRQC
CHRM1 agonist: activates human CHRM1 receptor; P11229; CHO-K1 hM1, Fluo-8 calcium fluorescence, agonist mode; 0% DMSO, 100% acetylcholine EC100; activation, % at 3 µM; 0.33% of 360,000 active;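 active = activation above the run's mean compound activation plus 3 SD, cut at about 16% in these data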;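 note: peak over basal fluorescence ratio within a 140 s kinetic read after compound addition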
M1 ag parental: M1 agonist counterscreen hit in parental CHO-K1 cells. Fluo-8 calcium fluorescence; scaled to maximal ATP response, vehicle zero. activation, % at 3 µM. 0.48% of 360,000 active. AID 602248; in the data active = activation above about 15%;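 note: untransfected CHO-K1 host cells lacking M1 receptor as counterscreen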
M1 PAM: positive allosteric modulators of human M1 muscarinic receptor. P11229. CHO-K1 hM1, Fluo-8 calcium fluorescence, ACh EC20; 0% = ACh EC20, 100% = maximal ACh. activation, % at 3 µM. 0.088% of 360,000 active. AID 588819; in the data active = activation above about 19%, passing the limit was not always enough
Large screens that a line does not name were inactive.

CN1CCC(CC(C(=O)N2CCCC2)(c2ccccc2)c2ccccc2)C1 (stereo not drawn)	M1 antag 61
CC(OC(=O)c1ccccc1Oc1ccccc1)C(=O)NC1CC1 (stereo not drawn)	none
NS(=O)(=O)c1ccc(CCNC(=O)c2ccc(C#CC3(O)CCCCC3)cc2)cc1	M1 antag 38
N#Cc1cccc(C(=O)Nc2cccc(S(=O)(=O)N3CCCC3)c2)c1	M1 antag 38
COc1cccc(N/C(N)=N/c2nc(C(F)(F)F)cc(C(F)(F)F)n2)c1	none
O=S(=O)(c1ccc(Cl)cc1)c1snnc1-c1ccccc1	M1 antag 37
Cc1cc(/C=C\c2ccc3cc(N(C)C)ccc3[n+]2C)c(C)n1-c1ccccc1	CHO-K1 Ca antag 35, M1 antag 90, CHRM1 agonist 26, M1 ag parental 20
Cc1ccccc1S(=O)(=O)N(C)C[C@@H]1OCc2cnnn2CCCC(=O)N([C@@H](C)CO)C[C@@H]1C	none
Cc1ccccc1-c1nc2ccccc2c(=O)o1	CHO-K1 Ca antag 36
CC(C)(C)NC(=O)C1(C)CCC(=O)N1CC(F)(F)F (stereo not drawn)	CHO-K1 Ca antag 23.7
CCOc1ccc(C(=O)Nc2cc(-c3nc4ccccc4[nH]3)ccc2Cl)cc1[N+](=O)[O-]	CHO-K1 Ca antag 26, M1 antag 37
Cn1c(CCN2CCCCC2)nc2cc(NC(=O)COc3ccc(Cl)cc3)ccc21	none
CCOc1ccccc1-n1nnnc1SC(C)C(=O)OC (stereo not drawn)	none
CCOc1cccc(=O)c2c(C)n(Cc3ccccc3)c(C)c12	M1 ag parental 23
C/C=C(/C)C(=O)OC1CC(C)(C)C[C@H]2C3=CC[C@@H]4[C@@]5(C)CCC(O[C@@H]6O[C@@H](C(=O)O)[C@@H](O)C(O[C@@H]7OC[C@H](O)[C@@H](O)[C@@H]7O[C@@H]7OC(CO)C(O)[C@@H](O)[C@@H]7O)C6O[C@@H]6OC(CO)C(O)C(O)C6O)[C@@](C)(CO)[C@@H]5CC[C@]4(C)[C@]3(C)CC(O)[C@@]12CO (stereo partly drawn)	CHO-K1 Ca antag 49, M1 antag 73, CHRM1 agonist 62, M1 ag parental 67
C=CCn1c(NCc2ccc(OC)cc2O)nc2ccccc21	none
Cn1c(CCN2CCN(c3ccccn3)CC2)nc2cc(NS(=O)(=O)c3ccccc3)ccc21	M1 antag 69
CCN1CCN(c2ncc(C(=O)Nc3c(F)cc(F)cc3Br)c3ccccc23)CC1	none
C[C@@H]1CN([C@H](C)CO)C(=O)CCCn2nncc2CO[C@@H]1CN(C)S(=O)(=O)c1cccs1	none
CC(C)(C)c1ccc(/C=N/NC(=O)CN2CCS(=O)(=O)CC2)cc1	none
CCn1c(C)c(C(C)=O)c(N2CCN(c3ccccn3)CC2)nc1=S	M1 antag 64
C=CCN(CC=C)C(=O)C1c2ccccc2Oc2ccccc21	none
C=CCOC(=O)CCCCCCCC	none
CCCC1(C(=O)OCC)NC(c2ccc(OC)cc2OC)C2C(=O)N(c3ccc4c(c3)OCCO4)C(=O)C21 (stereo not drawn)	CHO-K1 Ca antag 46
Cc1cccc(N2C(=O)c3cccc4c(N)ccc(c34)C2=O)c1	CHO-K1 Ca antag 34.9, M1 antag 43.2, CHRM1 agonist 108.4, M1 ag parental 123.7
CC(=O)c1c(C)[nH]c(C(=O)OCC(=O)Nc2cc(Cl)ccc2[N+](=O)[O-])c1C	M1 antag 25
O=C(CN1CCN(C(=O)C2CCCO2)CC1)Nc1ccc(Br)cc1 (stereo not drawn)	none
CCCOP(=O)(c1ccc(N(C)C)cc1)C(Nc1ccccc1)c1ccc(N(C)C)cc1 (stereo not drawn)	none
CCn1c(C)c(C(C)=O)c(N2CCN(c3ccccc3)CC2)nc1=S	none
O=C(OCC(=O)N1CCCCCC1)c1ccc(Cl)c(S(=O)(=O)N2CCCC2)c1	M1 ag parental 16
COc1ccccc1N/C(N)=N/c1nc(C)cc(C)n1	none
CCN(CC)c1ccc(/C=C/C(=O)C2C(=O)C=C(C)OC2=O)cc1 (stereo not drawn)	CHO-K1 Ca antag 44, M1 antag 56, CHRM1 agonist 134, M1 ag parental 50
Cn1cc(CNC(=O)C2CCC(=O)N(Cc3ccccc3F)C2)cn1 (stereo not drawn)	M1 PAM 26
S=C1NC2=C(CCCC2=C2SCCS2)C(c2ccccc2)N1 (stereo not drawn)	CHO-K1 Ca antag 25.0
Cc1c(CCOC(=O)c2cc([N+](=O)[O-])cc([N+](=O)[O-])c2)sc[n+]1CC(=O)c1ccccc1	none
CCCCC(=O)N1CCCC(C(=O)OCC)C1 (stereo not drawn)	CHRM1 agonist 26.0
O=C(N/N=C\c1c(O)ccc2ccccc12)c1cncc(Br)c1	CHRM1 agonist 41.8, M1 ag parental 39.4
COc1cccc(N(C(=O)c2cccs2)c2nc3ccccc3s2)c1	CHO-K1 Ca antag 26.3
O=C(Nc1ccc(OCC(F)(F)C(F)F)c(C(F)(F)F)c1)c1ccccc1O	CHO-K1 Ca antag 24, M1 antag 20
COc1cccc(C(=O)N(CN2CCCC2=O)c2ccccc2OC)c1	CHO-K1 Ca antag 28
COc1cnn(-c2ccc(C)cc2)c(=O)c1Cl	CHO-K1 Ca antag 25
CC1Cc2nc(SCC(=O)NCc3ccccc3)n(Cc3ccccc3)c(=O)c2S1 (stereo not drawn)	M1 antag 53
Cc1cc(N2CCCCCC2)nc2ccccc12	M1 antag 35
Cc1cc(N2CCN(C(c3ccccc3)c3ccccc3)CC2)n2ncnc2n1	M1 antag 30
Cc1ccc2nc(-c3ccccc3C)oc(=O)c2c1	none
Cc1cc(Nc2ccc(Br)cc2F)n2nc(C)nc2n1	CHO-K1 Ca PAM 41
CCCCCCCCCCOC(=O)Cn1c(COc2ccc(Cl)cc2)[n+](C)c2ccccc21	M1 antag 43
C[C@H](O)[C@@H]1C(=O)N2CCc3ccc(-c4ccccc4)cc3[C@@H]2C[C@@H]1N(C)C(=O)c1ccco1	none
CCOC(=O)C1=CC[C@H]2c3c(c4ccccc4n3C)C[C@H]1N2C	none
CC1CC2OC2CC1COC(=O)C1CC2OC2CC1C (stereo not drawn)	none
CCOC(=O)c1[nH]c2cc3c(cc2c1CCCN1C(=O)c2ccccc2C1=O)OCCO3	none
COC(=O)c1c(NC(=O)CN2C(=O)C(=O)N(CC(C)C)C2=O)sc(C)c1C	none
CCN(CC)Cc1cc(CCNC(=O)c2ccc(Cl)cc2)ccc1O	none
Cc1nc2c(OCc3ccc(C#N)cc3)cccn2c1N(C)Cc1cccs1	M1 antag 45
O=C(CN1CCCC(O)C1)N1c2ccccc2Sc2ccc(C(F)(F)F)cc21 (stereo not drawn)	M1 antag 98.9
OC1c2cc(Br)ccc2N=C2CCCN21 (stereo not drawn)	none
COc1ccccc1N1CCN(Cc2nc(-c3ccc(F)cc3)oc2C)CC1	none
Cc1ccc(Cc2c(C)nc3nc(SCC(=O)NCCCN4CCCC4)nn3c2C)cc1	M1 antag 28.8
CN1CCS/C1=C/C=C1/SC(=S)N(Cc2ccccc2)C1=O	none
CCOC(=O)c1cn(Cc2ccccc2)c2cc(C)nn2c1=O	none
